Source: PubChem BioAssay AID1159580 (chemical genetic matrix, 2015)
“And” between values parts separate entries of the source, which are not always exact repeats. Identical values can stand only once. About 2,000 (36%) of roughly 5,500 compounds were called active. Roughly 18% stayed inconclusive and do not appear here. Rule as the data show it: active = normalized growth mostly below about 0.91 (no sharp cut-off); inconclusive = no clear call, values can overlap the other calls; inactive = mostly above about 0.92. Some of the results follow.

Experiment: chemical genetic growth profiling, strain panel (AID 1159580);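 also: tested at 20 µM; growth read once vehicle control cultures reached saturation at 30 °C; 1 = growth at the plate median or of vehicle wells; lower values mean less growth of the strain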
Details: S. cerevisiae deletion strains, growth OD

Measured: normalized growth

CCN(CC)CCOc1ccc(/C(=C(\Cl)c2ccccc2)c2ccccc2)cc1
inactive: locus YHR079C, strain IRE1, stronger effect = lower value 0.945 | locus YIL125W, strain kgd1, stronger effect = lower value 0.983 | locus YJR066W, strain TOR1, stronger effect = lower value 0.982
0.0542 (active) and 0.924 (inactive): locus YHR030C, strain SLT2, stronger effect = lower value
0.0616 (active) and 0.946 (inactive): locus YJL095W, strain BCK1, stronger effect = lower value
active: locus YAL013W, strain DEP1, stronger effect = lower value 0.0553 | locus YAL021C, strain ccr4, stronger effect = lower value 0.064 | locus YAL026C, strain drs2, stronger effect = lower value 0.0617 | locus YAL030W, strain snc1, stronger effect = lower value 0.076 | locus YBL061C, strain skt5, stronger effect = lower value 0.0714 | locus YBR009C, strain hhf1, stronger effect = lower value 0.0875 | locus YBR021W, strain FUR4, stronger effect = lower value 0.089 | locus YBR023C, strain chs3, stronger effect = lower value 0.0792 | locus YBR171W, strain sec66, stronger effect = lower value 0.17 | locus YBR229C, strain ROT2, stronger effect = lower value 0.0488 | locus YBR231C, strain swc5, stronger effect = lower value 0.0847 | locus YBR279W, strain paf1, stronger effect = lower value 0.265 | locus YCL011C, strain gbp2, stronger effect = lower value 0.0699 | locus YCL016C, strain dcc1, stronger effect = lower value 0.203 | locus YCL029C, strain bik1, stronger effect = lower value 0.0627 | locus YCL069W, strain vba3, stronger effect = lower value 0.11 | locus YCR088W, strain abp1, stronger effect = lower value 0.107 | locus YDL005C, strain med2, stronger effect = lower value 0.11 | locus YDL035C, strain GPR1, stronger effect = lower value 0.0517 | locus YDL040C, strain nat1, stronger effect = lower value 0.479 | locus YDL074C, strain BRE1, stronger effect = lower value 0.0809 | locus YDL101C, strain DUN1, stronger effect = lower value 0.0611 | locus YDL185W, strain tfp1, stronger effect = lower value 0.124 | locus YDL192W, strain arf1, stronger effect = lower value 0.0614 | locus YDR001C, strain nth1, stronger effect = lower value 0.216 | locus YDR069C, strain doa4, stronger effect = lower value 0.0706 | locus YDR101C, strain arx1, stronger effect = lower value 0.0624 | locus YDR137W, strain rgp1, stronger effect = lower value 1.41 [resistant] | locus YDR159W, strain sac3, stronger effect = lower value 0.105 | locus YDR162C, strain NBP2, stronger effect = lower value 0.0484 | locus YDR195W, strain ref2 0.235 | locus YDR297W, strain sur2, stronger effect = lower value 0.0942 | locus YDR318W, strain mcm21, stronger effect = lower value 0.0641 | locus YDR334W, strain swr1, stronger effect = lower value 0.0931 | locus YDR335W, strain msn5, stronger effect = lower value 0.093 | locus YDR388W, stronger effect = lower value 0.055 | locus YDR392W, strain spt3, stronger effect = lower value 0.0803 | locus YDR502C, strain sam2, stronger effect = lower value 0.0655 | locus YEL003W, strain gim4, stronger effect = lower value 0.133 | locus YEL037C, strain rad23, stronger effect = lower value 0.099 | locus YEL061C, strain CIN8 (second series), stronger effect = lower value 0.3 | locus YEL061C, strain CIN8, stronger effect = lower value 0.0516 | locus YER015W, strain faa2, stronger effect = lower value 0.143 | locus YER016W, strain bim1, stronger effect = lower value 0.218 | locus YER110C, stronger effect = lower value 0.0804 | locus YER111C, strain swi4, stronger effect = lower value 0.529 | locus YER155C, strain BEM2 (second series), stronger effect = lower value 0.851 | locus YER155C, strain BEM2, stronger effect = lower value 0.0653 | locus YER167W, strain BCK2, stronger effect = lower value 0.0512 | locus YFR010W, strain ubp6, stronger effect = lower value 0.0804 | locus YGL078C, strain dbp3, stronger effect = lower value 0.919 | locus YGL086W, strain mad1, stronger effect = lower value 0.0596 | locus YGL167C, strain pmr1, stronger effect = lower value 0.244 | locus YGL173C, strain kem1, stronger effect = lower value 0.497 | locus YGL227W, strain vid30, stronger effect = lower value 0.144 | locus YGL240W, strain doc1, stronger effect = lower value 0.228 | locus YGL248W, strain PDE1, stronger effect = lower value 0.0492 | locus YGL253W, strain hxk2, stronger effect = lower value 0.0662 | locus YGR135W, strain pre9, stronger effect = lower value 0.069 | locus YGR252W, strain gcn5, stronger effect = lower value 0.178 | locus YHR013C, strain ard1, stronger effect = lower value 0.134 | locus YHR027C, strain rpn1, stronger effect = lower value 0.109 | locus YHR079C, strain IRE1 (second series), stronger effect = lower value 0.0584 | locus YHR094C, strain hxt1, stronger effect = lower value 0.0617 | locus YHR129C, strain ARP1, stronger effect = lower value 0.0567 | locus YHR142W, strain chs7, stronger effect = lower value 0.08 | locus YHR200W, strain rpn10, stronger effect = lower value 0.0639 | locus YIL066C, strain RNR3, stronger effect = lower value 0.0508 | locus YIL073C, strain SPO22, stronger effect = lower value 0.106 | locus YIR030C, strain dcg1, stronger effect = lower value 0.0601 | locus YJL092W, strain hpr5, stronger effect = lower value 0.193 | locus YJL095W, strain BCK1 (second series), stronger effect = lower value 0.0616 | locus YJL115W, strain asf1, stronger effect = lower value 0.262 | locus YJL129C, strain trk1, stronger effect = lower value 0.158 | locus YJL134W, strain LCB3, stronger effect = lower value 0.0524 | locus YJL154C, strain vps35, stronger effect = lower value 0.095 | locus YJL164C, strain tpk1, stronger effect = lower value 0.0775 | locus YJL166W, strain qcr8, stronger effect = lower value 0.0887 | locus YJL168C, strain set2, stronger effect = lower value 0.0577 | locus YJL187C, strain SWE1 (second series), stronger effect = lower value 0.0519 | locus YJR043C, strain POL32, stronger effect = lower value 0.064
